30 sequences from PubChem BioAssay AID1347426 (Functional Genomics Laboratory (NCATS/FGL), 2020) can be followed below.

Hit rate of the full screen: of about 31,000 sequences, about 1,400 (4.5%) were called active.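 How the source made its calls: active means median seed-adjusted z-score above 1 or below -1; inactive means the rest.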 The full list was thinned out, with actives kept by preference.

This test is described as follows: Novel Modifiers of Survival Motor Neuron (SMN) Protein: Gene Identification via Genome-wide siRNA Screen. The following applies: HEK293T SMN2-luciferase reporter, siRNA knockdown, 72 h; actives lie on both sides. The essentials: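 Each of three siRNAs per gene is reverse-transfected (1 pmol) into reporter HEK293T cells whose luciferase output tracks SMN protein level. After 72 h culture, ONE-Glo luminescence is control-normalized, log10-transformed and MAD-standardized; Common Seed Analysis deprioritizes seed-driven hits.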
(In a reporter assay the amount or activity of a reporter protein is the signal.)
As for UGAAAGGACUUGUCUGAAATT against CHST6, the median seed-adjusted z-score is 0.372 (inactive).
With UCGUGGAGGUGAUCUAUUATT against RAB6C, the median seed-adjusted z-score is -1.08 (active).
To GGGUUUUCAUUCAGAUGAATT against MLL4 belongs -0.259 (inactive); to CCAUAACCGCCACACCCUUTT against GPR153, -1.08 (active).
CCUGGAUCCAAAUAGCGAATT against SMARCA2: the median seed-adjusted z-score is -0.458 (inactive).
To GGACUUUGACAAGAACAGUTT against CYP1A2 belongs 0 (inactive).
On to AGACCUUCGUGGAAAAAUATT against CDC37, for which the median seed-adjusted z-score is 0 (inactive).
On to CGAAAAGUCUCACAGUGGATT against ZNF563, for which the median seed-adjusted z-score was 0.00283 (inactive).
To CAUUCGCCGUUACCUGCCATT against POLR2F belongs -3.52 (active); to CUGUGAAAAUGGGACGGGATT against NDUFA6, -0.457 (inactive).
As for GGAUGUAUUGUCGCCUGUATT against RENBP, the median seed-adjusted z-score was 0.587 (inactive).
To GCUCAUUCCUUCUACAAUUTT against CACNA1G belongs 0.436 (inactive); to GCAAGACCUGGUCAGUAUATT against NOX4, -0.246 (inactive).
As to GGAUGGUCUUUUAGUAAGATT against CBR4, the median seed-adjusted z-score was -0.66 (inactive).
To CACUAAUCGUGAGCAUGGATT against XRCC5 belongs -1.11 (active); to GCAACGUGGACAUUGGUGATT against SOX10, -0.255 (inactive).
For GUACUGUAGAGAAAGCGUATT against ZNF606, the median seed-adjusted z-score was 0.118 (inactive).
To GGAGGGUCUUCAUCGCUGATT against POLR2C belongs -2.95 (active).
To GGAAUACCUUAUUGAUGUATT against CST8 belongs -0.0126 (inactive); to CGUUCGCACAUUCCUUAUATT against KIF6, -0.0396 (inactive); to AAGGCUACUUAACAAAGGATT against S100A10, 0.366 (inactive).
To GGCUCAACAUACAUCAGAATT against ZNF350 belongs 0.133 (inactive); to CAGCCGCUCUCGUCAAUGUTT against GGTLC2, -0.288 (inactive); to CUUCAGUUCGAAUACAUUUTT against RFC5, -0.644 (inactive).
Take GAACGGGUAUGUGGAGAUATT against INHBA: the median seed-adjusted z-score was 0.361 (inactive).
As for GAAAGGAUCAGUGUCGAUATT against OCRL, the median seed-adjusted z-score is -0.545 (inactive).
To CGCUCUACCUGAUCUGCUATT against SLC43A2 belongs -0.202 (inactive); to GGUGGAACUUUUAAUCAAATT against GABPB2, 0.441 (inactive); to GAAUGGACUGGUACCUAUUTT against ALDOB, -1.34 (active).
With GCACUUUACCAUUAGACAATT against LDB2, the median seed-adjusted z-score was -0.0847 (inactive).
